Screening results deposited in PubChem by National Center for Advancing Translational Sciences (NCATS).
The list is not random: actives were taken first. Their share in the collection is about 21%.
Cycloheximide cs: Cycloheximide Counterscreen for Small Molecule Inhibitors of Shiga Toxin. 300,000 compounds, 12% hits. cell reporter, cycloheximide protein synthesis inhibition counterscreen. max response, %; in the data active = max response mostly above about 13%, no sharp cut-off; inactive = mostly below about 14%; note: read at 38.3 µM for the half of the compounds with a filed dose; 0% is about no effect
Pf growth 96h: Primary qHTS for delayed death inhibitors of the malarial parasite plastid, 96 hour incubation; P. falciparum luciferase reporter growth, 96 h; Potency, µM (series often up to 28.7 µM), inactives show at the highest dose activity change, negative = inhibition, actives largely listed as inhibitors; 320,000 compounds, 6.9% hits; note: potency is the fitted concentration of half-maximal effect; % is set by controls: 0 for no effect and ±100 for the full control effect
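P. falciparum expressing integrated firefly luciferase grown in erythrocytes (2% hematocrit, 0.05% parasitemia final) with compounds for 96 hours at 37 C, 5% CO2. Growth inhibition read as loss of luminescence after adding luciferase detection reagent.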
Shiga toxin inh: A qHTS for Small Molecule Inhibitors of Shiga Toxin; Vero cells, Shiga toxin protein synthesis inhibition reporter; inhibition, % at 38.7 µM; 290,000 compounds, 9.2% hits; AID 2315, 2010; in the data active = inhibition mostly above about 28%, no sharp cut-off; inactive = mostly below about 43%; note: 0% is about no effect
Pf growth 48h: Primary qHTS for delayed death inhibitors of the malarial parasite plastid, 48 hour incubation; P. falciparum luciferase growth in erythrocytes, 48 h; Potency, µM (titrated, usually from 28.7 µM), for inactives: top-dose activity change, negative = inhibition, most hits filed as inhibitors; 310,000 compounds, 5.9% hits; note: potency is the fitted concentration of half-maximal effect; % is set by controls: 0 for no effect and ±100 for the full control effect
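Luciferase-expressing parasites in RBCs, 2% Hct / 0.1% parasitemia final; RPMI 1640 + 0.5% Albumax; 37 C, 5% CO2, one generation; luminescence read-out, lower signal = inhibition.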
NS1 function inh: qHTS Assay for Inhibitors of Influenza NS1 Protein Function. Potency, µM (doses to about 46.1 µM), for the others: at the highest dose activity, positive = more growth. 270,000 compounds, 0.4% hits. AID 2326, 2010; calls by dose curve; note: potency is the fitted concentration of half-maximal effect; actives are rising curves; nearly all actives have a fitted effect of over 50% in size
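A cell-based growth assay was used: compounds that relieve NS1-induced slow growth of budding yeast raise OD600. Assay medium was yeast nitrogen base with ammonium sulphate and -URA supplement, pH 6.0, with 2% galactose.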
* = called active by the depositor; ? = inconclusive; · = not tested or not shown; [ ] = remark or other dose. Unless noted, calls come from the whole dose curve; as a rule, active = well fitted inhibition curve with a large enough effect; inconclusive = small, poorly fitted or top-dose-only effect, or another doubt; inactive = no such curve, though single readings can be large or run the other way.

SMILES | Cycloheximide cs | Pf growth 96h | Shiga toxin inh | Pf growth 48h | NS1 function inh
CCN(CC)c1ccc(NC(=S)NC(=O)c2ccco2)cc1 | 38* | 37% | 61* | ? | 0%
CCOc1ccc(C2C(C#N)=C(N)Oc3cc(C)n(Cc4ccco4)c(=O)c32)cc1OC (configuration not stated) | -2 | · | 3 | ? | -12%
Cc1ccc(-c2nnn(CC(=O)N3CCCCC3)n2)o1 | 18* | 2% | 71* | 65% | ·
CC(C)C(=O)Nc1nnc(SCC(=O)NC2CC2)s1 | -1 | 5.2µM* | -3 | 15% | 1%
CCOC(=O)C1(Cc2ccc(OC)cc2)CCN(C(=O)c2ccoc2C)CC1 | 11* | 50% | 21 | ? | -4%
CN1C(=O)N(CC(=O)N2CCN(c3ncccn3)CC2)C(=O)C12CCCCC2 | · | 15% | · | -7% | ·
COCCn1c(SCC(=O)NCCc2ccccc2)nnc1-c1ccco1 | -2 | 1%[5.75 µM] | -8 | 7% | 2%
CCOc1ccc(C(=O)Nc2cc(C)on2)cc1OCC | 5 | -5% | -3 | 12µM* | -6%
NS(=O)(=O)c1ccc(NC(=O)c2ccccc2C(=O)N2CCCCC2)cc1 | -3 | ? | 8 | 3% | -7%
CCN(C(=O)COC(=O)CNS(=O)(=O)c1ccc(SC)c([N+](=O)[O-])c1)C1CCCCC1 | · | 9% | · | 5% | ·
Cn1c(=O)c2[nH]c(N/N=C(/C#N)C(N)=O)nc2n(C)c1=O | -2 | 17% | -4 | 23% | -2%
Cc1ccc(OCC(=O)Nc2nnc(C3CCCO3)s2)c(Br)c1 (configuration not stated) | 15 | ? | 70* | 12% | ·
Cc1ccc(-c2noc(C3CCCN(C(=O)c4ccccc4Br)C3)n2)cc1 (configuration not stated) | 27* | ? | 53* | 0% | -22%
Cc1ccccc1Oc1nnc(-c2cccs2)c2ccccc12 | 0 | ? | -12 | -7% | -1%
